Laboratory results from the OligoGym collection.

These sequences were tested against EBP (assay: pooled miR-30 sensor sort-seq; sequence = guide strand). Conditions: shRNA.
Note: reference of the scale not given here.

In order of rising sensor-assay potency score (higher = more potent):
1. TTTTGTGGCCTTGGCATCCAGC  -1.25
2. TTGTCCAGTCTTAGGTGCTGAG  -1.23
3. TCGTAGTAGAGAACGAACCAGC  -1.05
4. ATGGTTTCCATGCACACTGTGA  -0.951
5. TTGGTCTCCAAGCAGGTCTTCG  -0.868
6. ATGAAGACAAAGTAAAACCAGA  -0.723
7. TTCGTAGTAGAGAACGAACCAG  -0.577
8. ATTAGGTACAAAGTTGTCCAGT  -0.389
9. TTCTCTTGTATCTGTGTTCTAA  -0.119
10. TTGGCATCCAGCGTGCTCTGGG  -0.0185
11. TAAAACCAGAAGTAGAGAGGGT  0.087
12. ACAAGCTGTAGAATGAAGCGGA  0.326

These sequences were tested against ECH1 in the same assay as above. Conditions: shRNA.

In order of falling sensor-assay potency score (higher = more potent):
1. AAATCTTGTTGAAGCACTCTAC  0.264
2. AAGGCTAATACTGAGTCCCGGG  0.193
3. TATCGAGTGATGATGTCACGGA  -0.0973
4. AAGCACTCTACCATCTCTCTCC  -0.152
5. TTGTTCTCAGTCGTGGCCTGGA  -0.493
6. TCAGCGTCTCTCGAAATCTTGT  -0.622
7. TTCTGCGCAGACGTCACACGAA  -0.688
8. TTGGGCTGCAGGATGTCCGAAG  -0.857
9. TCGAGTGATGATGTCACGGAGG  -1.15
10. TTGTGCAGAGGAGCCAGTGAGG  -1.37
11. TGTCCATCAGGTCAATACCTGC  -1.4
